# This is part of a sample that, as a whole, favours compounds with a hit. Of some 83,000 tested, about 20% had one in any assay.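 Each cell line was grown in a 96-well plate and treated with one concentration of compound for 48 hours. Values below 10 were considered active.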 Calls of active or inactive are those of the source.
# Tested on: HCT-116 colon
# Assay: NCI-60 one-dose screen, 48 h (100 = growth as untreated, 0 = no growth, -100 = all killed)
# Details: 10 µM unless noted
row,SMILES,growth
1,Cc1cc(N2CCCC2)nc(NC2CCCC(Nc3ccnc4cc(Cl)ccc34)C2)n1 (stereo unspecified),-87.1% (active)
2,CN(C)c1ccc(N=Nc2ccc(Br)cn2)c(O)c1,25.5% (inactive)
3,COc1ccc(-c2cc(NC(=O)Nc3ccc4ncsc4c3)no2)cc1,102% (inactive)
4,O=[N+]([O-])c1ccc2c(c1)Cc1cc(F)ccc1-2,102% (inactive)
5,COc1ccc2[nH]cc(-c3noc(C(=O)c4cn(C)c5ccc(F)cc45)n3)c2c1,101% (inactive)
6,CCOC(=O)c1csc(NC(=O)COc2cccc(/C=C3\CSc4ccccc4C3=O)c2)n1,4.95% (active)
7,O=C(N=Nc1c(O)[nH]c2ccc(Br)cc12)c1cc(-c2ccccc2)on1,106% (inactive)
8,CC1CCNC(C)C1 (stereo unspecified),108% (inactive)
9,CC(O)CN(CC(C)O)c1ccc2c(c1)Cc1cc([N+](=O)[O-])ccc1-2 (stereo unspecified),89.6% (inactive)
10,Nc1nc2ccc3[nH]ncc3c2c2c1CCCC2,1.33% (active)
11,N#CN1CC[C@H](C(=O)Nc2cc3cc(C(N)=O)ccc3cn2)C1,1.69% (active)
12,C=CC(=O)Nc1cccc(-c2nc(SC)nc(NCCN3CCOCC3)c2C#N)c1,95.3% (inactive)
13,CC(=O)OCCC/C(=C/c1cc2ccccc2c2ccccc12)[N+](=O)[O-],-100% (active)
14,NC(CSC(c1ccccc1)(c1ccccc1)c1ccc(Cl)cc1)C(=O)O (stereo unspecified),4.19% (active)
15,Cc1ccccc1COc1ccc(-c2ccnn2-c2ccc(Cl)cc2)cc1,38.1% (inactive)
16,COc1ccc(-c2cc(=O)c3c(OC)c4ccoc4cc3o2)cc1,98% (inactive)

# Reference: PubChem BioAssay (NCI)
